# Reference: ChEMBL document CHEMBL4296182, “CO-ADD screening of NIH NCI Diversity Set V”
# For part of these data: Entries with a potency or affinity are not part of this list.
# Assays:
# Staphylococcus aureus = experiment: Antibacterial activity against Staphylococcus aureus MRSA ATCC 43300 (CO-ADD:GP_020); MIC in CAMBH media using NBS plates, by Resazurin F(560/590); type: functional; conditions: Concentration 20 uM, ASSAY_TEST Inhibition of Bacterial Growth, detection method Resazurin, Fluorescence (ex560/em590), MEDIA CAMHB, plate type 384well, CORNING #3640, time 18 hr
# Acinetobacter baumannii = experiment: Antibacterial activity against Acinetobacter baumannii ATCC 19606 (CO-ADD:GN_034); MIC in CAMBH media using NBS plates, by Resazurin F(560/590); type: functional; conditions: Concentration 20 uM, ASSAY_TEST Inhibition of Bacterial Growth, detection method Resazurin, Fluorescence (ex560/em590), MEDIA CAMHB, plate type 384well, CORNING #3640, time 18 hr
# Escherichia coli = experiment: Antibacterial activity against Escherichia coli ATCC 25922 (CO-ADD:GN_001); MIC in CAMBH media using NBS plates, by Resazurin F(560/590); type: functional; conditions: Concentration 20 uM, ASSAY_TEST Inhibition of Bacterial Growth, detection method Resazurin, Fluorescence (ex560/em590), MEDIA CAMHB, plate type 384well, CORNING #3640, time 18 hr
# Klebsiella pneumoniae = conditions: Concentration 20 uM; ASSAY_TEST Inhibition of Bacterial Growth; detection method Absorption (OD600); MEDIA CAMHB; plate type 384well; NBS; CORNING #3640; time 18 hr
# Candida albicans = conditions: 20 µM
# Cryptococcus neoformans = conditions: Concentration 20 uM; ASSAY_TEST Inhibition of Fungal Growth; detection method Resazurin; Absorption (OD600-OD570); plate type 384well; NBS; CORNING #3640
Structure (SMILES),Inhibition (Staphylococcus aureus) [%],Inhibition (Acinetobacter baumannii) [%],Inhibition (Escherichia coli) [%],Inhibition (Klebsiella pneumoniae) [%],Inhibition (Candida albicans) [%],Inhibition (Cryptococcus neoformans) [%]
CCCCn1ccnc1C,-0.22,-5.26,4.7,8.98,0.01,-3.23
O=C1OC(CN(Cc2ccccc2)Cc2ccccc2)CN1/N=C/c1ccc([N+](=O)[O-])o1 (configuration not stated),-19.95,-14.51,10.29,6.15,10.5,-4.47
CC(C)n1cc(C#N)c(N)n1,-0.87,-8.48,18.87,15.17,3.75,-6.7
CC(C)(C)c1ccc(OCC(=O)O)cc1,4.22,-1,10.46,8.68,8.84,-1.59
NS(=O)(=O)c1ccc(/N=N/c2c(O)c(C(=O)O)cc3ccccc23)cc1,-3.85,10.2,-7.6,18.16,-3.08,-0.96
COc1cccc2c1C(CO)N1C(C#N)C3CC(C(=O)O)C(C1C2)N3C (configuration not stated),14.9,-10.77,-1.99,21.32,4.33,-4.3
NCC(=O)Nc1ccc(Cl)cc1C(=O)c1ccc[nH]1,-7.1,-14.48,6.3,6.27,1.44,-13.13
CC1(C)CC(=O)C(CC(=O)c2ccccc2)=C(NNC(=N)N)C1,1.47,8.18,4.18,-0.42,5.62,-4.09
Oc1ccccc1-n1c(-c2ccccc2)ccc1-c1ccccc1,3.47,1.43,1.29,19.15,11.1,-2.48
O=[N+]([O-])c1ccc(Sc2ncccn2)c([N+](=O)[O-])c1,-0.05,-11.01,5.58,8.38,12.9,-3.06
COc1cc(NCc2ccccc2O)c2ncccc2c1,-0.91,-6.99,7.11,7.53,4.54,-12.51
COc1cc2c(c(OC)c1O)C(=O)CO2,-11.73,-8.29,-0.75,1.47,3.59,-3.51
COC(=O)C1=CC(=O)N2CCN=C2S1,6.62,15.89,-3.52,13.6,3.42,-1.02
Nc1cc(Nc2ccc(Br)cc2)nc(N)n1,4.17,10.22,-12.19,18.33,4.62,-4.88
COc1c(NC=O)c2c(c([N+](=O)[O-])c1OC)C(=O)OC2,1.34,7.55,3.05,24.74,5.38,2.82
Nc1nnc(S)n1-c1ccc(Cl)cc1,10.79,-9.57,13.33,-2.18,11.3,-11.28
O=C(Nc1ccccc1)Nc1ccccn1,15.92,-11.25,6.37,12.38,3.3,-4.64
CN1C=C/C(=C/[N+](=O)[O-])N(C)C1=O,9.11,-6.18,4.71,0.88,1.05,-5.15
CNC(=O)Nc1ccc(S(N)(=O)=O)cc1,-4.03,14.32,-4.85,19.46,3.31,0.61
COc1cc2c(cc1OC)C(/C=C/c1ccco1)=NCC2.O=S(=O)(O)O,23.97,13.38,7.22,11.02,-0.93,-6.67
O=S1(=O)CCN(Cc2ccccn2)CC1,22.86,16.69,26.77,2.99,2.84,12.19
CCC(=Cc1ccc(CC)cn1)CC,5.02,-14.68,4.35,10.54,0.05,-5.56
Cc1cc(NC(=O)c2ccccc2)nc(C)n1,8.84,-8.03,12.79,3.38,0.88,-15.88
Nc1ccccc1-c1nc2cnccc2[nH]1,12.51,-12.24,9.24,2.75,-2.69,-6.41

Structure (SMILES),Inhibition (Staphylococcus aureus) [%],Inhibition (Acinetobacter baumannii) [%],Inhibition (Escherichia coli) [%],Inhibition (Klebsiella pneumoniae) [%],Inhibition (Candida albicans) [%],Inhibition (Cryptococcus neoformans) [%]
O=C1c2ccccc2C(=O)c2c(Nc3ccc(CCO)cc3)ccc(O)c21,19.9,1.68,9.39,4.66,-0.52,-4.75
COc1ccc2c(=O)cc(-c3cccnc3)oc2c1OC,4.17,8.21,2.42,26.45,9.13,-11.85
S=C(Sc1ccc(Cl)cc1)Sc1ccc(Cl)cc1,-6.64,10.03,10.65,7.47,2.15,-8.72
Brc1ccc(-c2csc(Nc3nc(-c4ccc(Br)cc4)cs3)n2)cc1,27.27,-8.44,9.62,1.43,3.84,3.42
COC(=O)Nc1csc2c1NC(=O)CCCC2,9.05,-9.14,10.25,10.74,1.85,-7.13
Nc1ccc(/N=N/c2ccccc2Cl)c(N)n1,4.22,-1.2,2.51,18.4,14.2,-16.58
c1ccc(NCCSc2nc3ccccc3s2)cc1,32.95,-17.22,10.16,12.47,3.32,13.76
Oc1ccc(Cl)nn1,1.52,-4.23,4.23,8.48,0.96,1.34
COC(=O)c1cncc(C)c1,18.5,-13.2,14.23,15.45,0.39,-1.27
CCc1nc(NC(C)(C)C)c2cnn(-c3ccccc3)c2n1,6.25,2.78,2.08,23.15,15.4,-0.88
O=C(c1ccccc1)c1ccc[nH]1,-0.8,-3.74,-15.34,11.78,2.09,18.91
Nc1ccc(C(=O)c2cccs2)cn1,33.76,0,26.4,9.25,8.82,-0.14
NCCN1CCNCC1,-1.38,-9.37,9.81,11.04,1.05,4.22
Cc1ccc(NC(=O)N2CCCCC2)cc1NC(=O)N1CCCCC1,-1.56,7.43,3.01,16.93,3.17,1.83
CCOC(=O)CC(=O)NC(C)(C)CCCCC(C)(C)NC(=O)CC(=O)OCC,-5.26,-12.04,17.83,13.05,-0.86,-4.13
c1ccc2[nH]c(CCCCCc3nc4ccccc4[nH]3)nc2c1,5.94,0.02,-19.74,9.39,4.8,17.08
CCOC(=O)/C=C/c1nc(O)c(C)c(C(=O)OCC)n1,-2.98,-11.68,5.55,4.47,0.35,-10.31
NC(=O)NC(=O)c1nccnc1C(=O)O,4.42,-16.67,10.6,1.89,0.76,-7.91
CC1(C)N=C(N)N=C(N)N1c1cccc(CN)c1.CCS(=O)(=O)O,8.6,-6.92,11.68,13.8,2.57,-7.41
Cc1cc(-n2cnc3c(O)ncnc32)ccc1N,0.18,-17.95,5.61,1.65,1.13,-8.1
c1ccc2c(c1)Nc1ccncc1S2,6.69,-7.03,3.1,3.6,2.27,-9.93
CCOC(=O)/C(C#N)=C\c1c[nH]c2ccccc12,-10.31,-2.58,-10.08,2.71,3.53,2.4
CCCCCC(=O)N1CCCCC1,5.23,-9.77,7.04,14.07,3.39,2.22
